# In PubChem BioAssay AID1490 (National Center for Advancing Translational Sciences (NCATS), 2009):
# Screen size: about 310,000 compounds; about 11,000 (3.5%) were called active. Not shown: some 4% with an inconclusive outcome. The sample holds actives, similar compounds and a random draw of the others, so the mix is not that of the screen. The call rests on the fitted dose curve; in most records, active means well fitted inhibition curve with a large enough effect; inconclusive means small, poorly fitted or top-dose-only effect, or another doubt; inactive means no such curve, though single readings can be large or run the other way.
# Molecular target: 4'-phosphopantetheinyl transferase ffp (Bacillus subtilis) (UniProt Q9F4F7)
# Experiment: qHTS Assay for Inhibitors of Bacillus subtilis Sfp phosphopantetheinyl transferase (PPTase);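 further: the enzyme is Sfp with the accession as filed and its product quenches rhodamine fluorescence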;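 on largest response in the series, negative = inhibition: 0% = enzyme reaction without inhibitor and -100% = no enzyme wells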
# Conditions: Biochemical Sfp PPTase activity
# Method in brief: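 Sfp 15 nM + cpd, 15 min RT; start w/ rhodamine-CoA 5 uM, BHQ-2-YbbR 12.5 uM (final); 50 mM Hepes pH 7.6, 10 mM MgCl2, 0.01% NP-40, 0.01% BSA; read 525/598 nm at 0 and 30 min.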
# Potency means the concentration at half of the fitted maximal effect.
SMILES,"largest response in the series, negative = inhibition",Potency
Cc1nc2c(c(=O)n1Cc1ccco1)c1nc3ccccc3nc1n2Cc1ccccc1,,8.91 µM (active)
CSc1ncccc1C(=O)Nc1ccc(C)cn1,10.7% (inactive),
CCOC(=O)C1CCCN(CCSc2ccc(C)cc2)C1 (configuration not stated),12.5% (inactive),
COc1ccc(N2CCN(S(=O)(=O)c3cc(Br)cnc3N)CC2)cc1,7.84% (inactive),
O=c1c(O)c(Br)ccc2c(Br)c(O)c(O)c(O)c12,,44.7 µM (active)
COc1ccc(CNS(=O)(=O)c2cc(-c3cc(C)no3)ccc2C(C)C)cc1,7.48% (inactive),
CC(C)c1ccc(NC(=S)NNc2ccc(Cl)c(C(=O)O)c2)cc1,-24.2% (inactive),
CCOc1cccc(/C=N/NC(=S)NCCN2CCOCC2)c1O,9.81% (inactive),
O=C(CSc1ncn[nH]1)Nc1ccnc2ccccc12,12.4% (inactive),
O=C(COC(=O)Cc1ccc(F)cc1)Nc1cc(S(=O)(=O)N2CCOCC2)ccc1N1CCCC1,11.4% (inactive),
CCOc1ccc(-n2c(SCC(N)=O)nnc2-c2ccco2)cc1,27.1% (inactive),
CC(=O)NC(C)c1nc2ccccc2n1Cc1ccccc1F (configuration not stated),11% (inactive),
O=C(Nc1nnc(C2=COCCO2)o1)c1ccc([N+](=O)[O-])s1,5.3% (inactive),
CC(=O)N(CCCN(C)C)c1nc2ccc(C)cc2s1,15.8% (inactive),
CCN(CC)CCN(C(=O)c1ccc(S(=O)(=O)N2CCOCC2)cc1)c1nc2cc3c(cc2s1)OCCO3,7.56% (inactive),
CC(=O)C1=C(C)NC(=O)NC1c1ccc2c(c1)OCO2 (configuration not stated),0.489% (inactive),
COC(=O)c1ccc(CSc2ccc3nnc(-c4ccccc4)n3n2)o1,,70.8 µM (active)
O=C(CN1C(=O)COc2ccc(Cl)cc21)Nc1ccc(N2CCOCC2)cc1,9.73% (inactive),
O=C(CSc1nncs1)NC1CCCc2ccccc21 (configuration not stated),15.6% (inactive),
COc1cc(C(=O)NCc2cc3cc(Cl)ccc3n2C)cc(OC)c1OC,9.69% (inactive),
CC1C(=O)Nc2ccccc2N1C(=O)c1ccc(F)cc1F (configuration not stated),9.39% (inactive),
COC(=O)c1cc(S(=O)(=O)N2CCN(c3cc(C)ccc3C)CC2)c[nH]1,24.2% (inactive),
O=C(CCCN1C(=O)/C(=C\c2ccccc2)SC1=S)Nc1ccccc1O,17.9% (inactive),

SMILES,"largest response in the series, negative = inhibition",Potency
Cc1csc(NC(=O)CN2CCCCCC2)n1,,79.4 µM (active)
O=C(Nc1ccccc1)Nc1ccc(C(F)(F)F)cn1,11.2% (inactive),
CCOC(=O)N1CCN(S(=O)(=O)N2CCCC(C(=O)NCCCN3CCC(C)CC3)C2)CC1 (configuration not stated),6.69% (inactive),
O=C(Nc1ccncc1)Nc1ccc(F)cc1,14.5% (inactive),
Cc1ccc2c(c1)N(CC(=O)NCC1CCCO1)C(=O)CO2 (configuration not stated),20.7% (inactive),
Cc1c(C(=O)NCCN(C)C)oc2ccc(S(=O)(=O)N3CCCC3)cc12,18.9% (inactive),
Cc1ccc(S(=O)(=O)Nc2nc3ccccc3nc2N2CCc3ccccc3C2)cc1,9.29% (inactive),
COC(=O)CCc1ccccc1S(=O)(=O)N(CCC(=O)OC)Cc1ccccc1,-14.7% (inactive),
CCCCN(C)CCNC(=O)C1CCCN(S(=O)(=O)c2cccc3nsnc23)C1 (configuration not stated),11.4% (inactive),
O=C(CSc1nc2ccccc2o1)N/N=C/c1ccccc1C(=O)O,,44.7 µM (active)
CC(C)(C)c1cc[n+](-c2[nH]c(=O)sc2/C=N/N=C(\[O-])c2ccccc2)cc1,-4.09% (inactive),
CCOC(=O)c1c(-n2cnnn2)sc(C)c1C,,35.5 µM (active)
COc1ccc(S(=O)(=O)n2nc(C)c(S(=O)(=O)N3CCOCC3)c2C)cc1,8.67% (inactive),
COc1ccc(N2CCN(Cc3nnc(-c4ccccc4)o3)CC2)cc1,2.63% (inactive),
COc1ccc(-c2nc3c(c4c2C[C@H](c2ccccc2)OC4)CN(C(=O)C2CC2)CC3)c(C)c1,12.8% (inactive),
COc1ccc(CCNC(=O)CCc2cn(C)c3ccccc23)c(OC)c1,10.4% (inactive),
COc1ccc(CNC(=O)c2cc(C(=O)C3CC3)c[nH]2)cc1,19.2% (inactive),
O=S(=O)(/N=C(/Nc1ccccn1)c1ccccc1)c1ccc(Cl)cc1,27.1% (inactive),
COC(=O)c1sc(=S)n(-c2ccc(Cl)cc2)c1C,-2.12% (inactive),
Cc1cc(C(=O)N/N=C/c2ccc(O)c([N+](=O)[O-])c2)c(C)n1-c1ccc(F)cc1,-9.8% (inactive),
Cc1cccc(N2CCN(C(=O)CCS(=O)(=O)c3ccc4c(c3)NC(=O)C(C)S4)CC2)c1C (configuration not stated),10.9% (inactive),
CS(=O)(=O)c1ccccc1C(=O)Nc1ccc2sccc2c1,8.96% (inactive),
CCOC(=O)c1[nH]c2c(c1-c1ccccc1)C(=O)CC(c1ccc(Cl)cc1)C2 (configuration not stated),5.24% (inactive),

SMILES,"largest response in the series, negative = inhibition",Potency
CCN(CC)c1ccc(NC(=O)CCc2nnc3ccc(N4CCCCC4)nn23)c(C)c1,2.26% (inactive),
CCCC[C@H]1COCCS(=O)(=O)N1Cc1cccc(Cl)c1,-5.24% (inactive),
COC(OC)c1ccnc(SCc2ccccc2Cl)n1,-3.61% (inactive),
O=c1[nH]c(SCc2ccccc2)nnc1-c1ccccc1,15.9% (inactive),
Cc1ccc(Nc2nc(-c3sc(NC(=O)c4ccccc4)nc3C)cs2)cc1,0.727% (inactive),
O=C(CN1C(=O)/C(=C\c2ccccc2F)SC1=S)Nc1nc2ccccc2s1,5.28% (inactive),
C=CCc1cccc(/C=N/NC(=O)COc2ccc(-n3cnnn3)cc2)c1O,15.1% (inactive),
O=C(Nc1ccccc1Cl)O/N=C(/c1ccccc1)c1ccccn1,,79.4 µM (active)
Nc1nc(Nc2ccccc2)nc(NCCO)c1[N+](=O)[O-],13.5% (inactive),
CCCN1CCN(C(=O)CCCNC(=O)c2ccc(Cl)cc2)CC1,8.54% (inactive),
Cc1ccc(C(=O)OCC(=O)NC(=O)Cc2ccccc2)c(O)c1,15.9% (inactive),
CC(=O)CCC(=O)c1ccc2ccccc2c1,7.52% (inactive),
CCc1ccccc1N(CC(=O)NCCSCc1ccco1)S(C)(=O)=O,,17.8 µM (active)
COc1ccccc1C(=O)Nn1cnnc1,6.61% (inactive),
Fc1cccc(Cl)c1CSc1ccc(-c2ccco2)nn1,,39.8 µM (active)
Oc1c(C(c2ccco2)N2CCC3(CC2)OCCO3)sc2ncnn12 (configuration not stated),,28.2 µM (active)
COc1ccc(NC(=O)CSc2nnc(-c3cccs3)n2Cc2ccco2)cc1OC,,22.4 µM (active)
Cc1ccc2c(=O)cc(C(=O)NCCc3ccc(S(N)(=O)=O)cc3)oc2c1C,15.4% (inactive),
CC1CCN(C(=S)c2ccc(-c3ccc(Cl)cc3Cl)o2)CC1,,50.1 µM (active)
CCCCC(CC)CNC(=O)C(=O)C1C(=O)Nc2ccccc21 (configuration not stated),22% (inactive),
COc1ccccc1CC(=O)Nc1ccc(S(=O)(=O)N2CCCC2)cc1,4.84% (inactive),
